These results are taken from PubChem BioAssay AID485364 (National Center for Advancing Translational Sciences (NCATS), 2010).

Each structure is given as a SMILES string. The whole screen tested about 360,000 compounds, of which about 11,000 (3.1%) were called active. About 4% were inconclusive and are not listed. Shown is part of a subset that was picked to be rich in actives. Values without a mark were called inactive. Calls follow the shape of the dose curve; as a rule, active = well fitted inhibition curve with a large enough effect; inconclusive = small, poorly fitted or top-dose-only effect; inactive = no such curve, though single readings can be large or run the other way.
% is scaled to controls: 0 for no effect and ±100 for the full control effect; potency is read from the fitted curve at half-maximal effect.

The target in the assay is Schistosoma mansoni thioredoxin glutathione reductase (TGR) (UniProt Q962Y6). Description: qHTS Assay for the Inhibitors of Schistosoma Mansoni Peroxiredoxins. Also: nearly all actives have a fitted effect of over 60% in size. Particulars: purified TGR, DTNB reduction, TNB absorbance 405 nm; series mostly up to 114 µM; activity change, negative = inhibition: at the top concentration. The essentials:
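First, TGR (20 nM dispensed) and NADPH were mixed with compound. Second, a 15 min room-temperature incubation followed. Third, further NADPH and then DTNB were added to start the reaction. Finally, TNB absorbance was monitored kinetically.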
On the technique in general: In qHTS, concentration-response curves come from the screen itself.
Regarding `COc1cccc(NC(=O)c2csnn2)c1`, the “activity change, negative = inhibition” value is -7.81%.
With `Cc1ccccc1-c1nc(CS(=O)(=O)CC(=O)N2CCc3ccccc3C2)c(C)o1`, the Potency was 3.55 µM (active).
As to `O=C(Nc1c(C(=O)N2CCN(c3ccc(F)cc3)CC2)oc2ccccc12)c1ccco1`, the “activity change, negative = inhibition” value was -0.224%.
The same measure, in the same setting: the figure for `CCN(CCCNC(=O)Cn1ncc2c([nH]c3ccccc32)c1=O)c1cccc(C)c1` is -0.871%.
Regarding `COc1ccc(OC)c(NC(=O)/C=C/c2ccc(C)o2)c1`, the Potency was 50.1 µM (active).
Turning to `Cc1ccc(C)c(NC(=O)CSC2=Nc3ccccc3N=C(c3ccc(F)cc3)C2)c1`, the “activity change, negative = inhibition” value is -2.76%.
The same measure, in the same setting: under `COc1ccccc1NC(=O)c1oc2ccccc2c1NC(=O)C(C)C` stands 4.86%; under `COc1cc(OC)cc(C(=O)Nc2c(C(=O)Nc3ccc(F)cc3)oc3ccccc23)c1`, 4.09%.
`CCCCn1c(N)c(N(CC)C(=O)c2ccccc2C(F)(F)F)c(=O)[nH]c1=O`: the “activity change, negative = inhibition” value was -0.806%.
Still for that read-out and setting: the figure for `Cc1csc2nc(COc3ccc(NC(=O)COc4ccccc4)cc3)cc(=O)n12` is 5.27%; for `CCCc1[nH]nc2c1C(c1ccc(Br)s1)C(C#N)=C(N)O2` (stereo not given) it is -35.1%.
Same read-out and setting: the figure for `COc1ccccc1-c1cc(C(F)(F)F)nc(S(=O)(=O)CCCC(=O)Nc2cc(C)ccc2O)n1` is -34.7%.
`CN(C)c1nc(N(C)C)nc(N(C#N)CCCl)n1`: the Potency was 1 µM (active).
As to `O=C(CSc1nc2ccccc2nc1Cc1ccccc1)N1CCCCC1`, the “activity change, negative = inhibition” value was 4.64%.
In the case of `O=S(=O)(c1ccc(C2CCCCC2)cc1)N1CCN(c2ccc(Cl)c(Cl)c2)CC1`, the “activity change, negative = inhibition” value was 0.0481%.
The same measure, in the same setting: the figure for `Cc1nnc(NC(=O)c2ccc3nccnc3c2)s1` is -3.57%; for `Cc1ccc(Sc2cc(C(=O)c3ccccc3C(=O)O)ccc2[N+](=O)[O-])cc1` it is -7.05%.
Still for that read-out and setting: the figure for `CC1=C(C(=O)N2CCN(c3cccc(C(F)(F)F)c3)CC2)C2(CCCCC2)OC1=O` is -12.2%.
For `Cc1ccc(C(=O)Cc2nnc(C)s2)cc1`, the Potency is 10 µM (active).
In the case of `O=c1cc(CCl)nc2scc(-c3ccccc3)n12`, the Potency is 17.8 µM (active).
For `Cc1ccc(Cn2c(C)nc3c(c2=O)c2nc4ccccc4nc2n3Cc2ccco2)cc1`, the Potency was 1.41 µM (active).
Take `O=C(NC(=S)Nc1ccccc1C(=O)O)c1ccc(-c2ccc(Br)cc2)o1`: the Potency is 3.55 µM (active).
As to `CC(=O)N(Cc1cc(=O)[nH]c2ccccc12)c1ccc(C)cc1C`, the “activity change, negative = inhibition” value is -2.87%.
On to `COc1ccc(OC)c(-c2csc(-c3c(N)c(C(=O)c4ccccc4)n4ccccc34)n2)c1`, for which the “activity change, negative = inhibition” value is -0.11%.
Still for that read-out and setting: under `Nc1nc(Sc2ncccc2[N+](=O)[O-])n[nH]1` stands 2.21%; under `O=C(NC1CC(=O)N(c2ccccc2)C1)c1ccco1` (stereo not given), 8.46%; under `Cn1c(=O)c(=O)n(C)c2cc(NC(=O)c3ccccc3Br)ccc21`, 0.681%.
Take `COc1ccc(OCCCC(=O)Oc2ccc(OC)cc2)cc1`: the “activity change, negative = inhibition” value was 0.251%.
Same read-out and setting: under `COc1cc(NS(=O)(=O)c2ccc(NC(=O)CN3C(=O)c4ccccc4C3=O)cc2)ncn1` stands 9.44%; under `COc1ccccc1CNC(=O)c1ccc(-n2c(C)cc3c2CCCC3)cc1`, -25.8%.
Still for that read-out and setting: the figure for `CCC1(C)Cc2c(sc3[nH]c(=S)n(Cc4ccccc4)c(=O)c23)CO1` (stereo not given) is -10.7%.
On to `Cc1ccc(SCC(=O)Nc2ccc3oc(-c4ccccc4F)nc3c2)cc1`, for which the “activity change, negative = inhibition” value was -9.68%.
The same measure, in the same setting: the figure for `CCOC(=O)c1cccc(NC(=O)Cn2cnc3nc4c(cc3c2=O)CCCC4)c1` is 8.05%.
As for `Oc1c(Br)cc(/C=N/NC(=S)NCC2CCCO2)cc1Br` (stereo not given), the Potency was 2.51 µM (active).
On to `COC(=O)c1ccc(/C=C2/C(=O)Oc3ccccc32)cc1`, for which the “activity change, negative = inhibition” value was -5.95%.
The same measure, in the same setting: under `Cn1c(SCC(=O)N2CCCC2)nnc1-c1cccs1` stands -6%.
In the case of `Cn1cncc1COC(=O)c1ccc(Cl)cc1`, the “activity change, negative = inhibition” value is 7.13%.
The same measure, in the same setting: the figure for `CCCCN(C(=O)c1nn(C)c(=O)c2ccccc12)c1c(N)n(CCC)c(=O)[nH]c1=O` is 0.41%; for `CCc1ccc(NC(=O)N2CCN(C(=O)c3nsc4ccccc34)CC2)cc1` it is -5.7%; for `COc1ccc(Nc2cc(C(=O)NCCCN(C)c3ccccc3)c3ccccc3n2)c(OC)c1` it is 9.2%.
With `COc1ccc(CS(=O)/C(Cl)=C(/Cl)C(=O)Nc2ccc(OC)nc2)cc1` (stereo not given), the Potency is 0.447 µM (active).
As for `Cc1cc(-c2ccc(C)c(S(=O)(=O)N3c4ccccc4CC3C)c2)on1` (stereo not given), the “activity change, negative = inhibition” value was 11.2%.
Regarding `CN1C(=O)/C(=C\c2cc(Br)cs2)c2ccccc21`, the “activity change, negative = inhibition” value was -1.32%.
In the case of `COc1cccc(CNCc2c(C(=O)O)n(Cc3ccc(C)cc3)c3cc(C)ccc23)c1OC`, the “activity change, negative = inhibition” value is 5.78%.
`CCCCCC(O)(CCN1CCCCC1)c1ccccc1` (stereo not given): the Potency was 31.6 µM (active).
Take `O=S(=O)(NCc1ccccc1)c1ccc(S(=O)(=O)N2CCCC2)cc1`: the “activity change, negative = inhibition” value was -0.62%.
As to `Cn1cnc([N+](=O)[O-])c1Sc1n[nH]c(N)n1`, the Potency was 10 µM (active).
In the case of `CCOc1ccccc1NC(=O)CSc1ncc(S(=O)(=O)c2ccc(C(C)(C)C)cc2)c(=O)[nH]1`, the “activity change, negative = inhibition” value is -1.94%.
Same read-out and setting: the figure for `CCCSc1ncc(Cl)c(C(=O)Nc2sc3c(c2C(=O)NCCOC)CCCC3)n1` is -1.84%.
Same read-out and setting: under `O=c1cc2nc(-c3ccccc3)nc(SCCOc3ccc(Cl)cc3)n2[nH]1` stands 0.903%.
As for `O=C1CSC2(C(=O)N(Cc3ccccc3)c3ccccc32)N1c1cccc(F)c1` (stereo not given), the “activity change, negative = inhibition” value was 0.896%.
Same read-out and setting: under `CCc1ccccc1NS(=O)(=O)c1ccc2nc(-c3ccccc3)[nH]c2c1` stands -1.94%.
With `O=C(Nc1ccc(C(=O)OCc2cc(=O)n3nc(C4CC4)sc3n2)cc1)c1ccc(F)cc1`, the “activity change, negative = inhibition” value is -6.43%.
On the same count and under the same terms, under `CC(C)(C)OC(=O)N1CCC(c2c(C(=O)N3CCc4ccccc4C3)cnn2-c2ccc(F)cc2)CC1` stands -2.89%.
Turning to `CCOC(=O)C1(C)NC(c2ccco2)C2C(=O)N(c3ccccc3)C(=O)C21` (stereo not given), the “activity change, negative = inhibition” value is -3.96%.
Same read-out and setting: under `CCOc1cccc(CC(=O)N2CCc3c([nH]c4ccccc34)C2c2ccc(F)cc2)c1OCC` (stereo not given) stands 4.64%.
Consider `CCOc1ccc(C2C3=C(CCCC3=O)N(CC(=O)O)C3=C2C(=O)CCC3)cc1`, for which the Potency was 44.7 µM (active).
For `CCOC(=O)c1cc2c(=O)[nH]c(C(Cl)(Cl)Cl)nc2o1`, the Potency was 17.8 µM (active).
For the molecule `COc1cc(C2c3c(oc4ccccc4c3=O)C(=O)N2c2nc(C)c(C)s2)ccc1O` (stereo not given), the “activity change, negative = inhibition” value is -26.8%.
Same read-out and setting: under `COc1ccccc1-c1noc(CSc2nnc(-c3ccccc3)n2-c2ccc(C)c(C)c2)n1` stands 4.75%; under `CCC1CCCCN1S(=O)(=O)c1ccc(NC(=O)c2cc(=O)c3ccccc3o2)cc1` (stereo not given), 2.57%.
For the molecule `O=C(Nc1ccc2nc(SCC(=O)N3CCCc4ccccc43)sc2c1)c1ccc(Cl)cc1`, the “activity change, negative = inhibition” value was 9.24%.
For `COc1ccc(C)cc1NC(=O)C(=O)NCCc1sc(-c2cccc(C)c2)nc1C`, the “activity change, negative = inhibition” value is 6.58%.
In the case of `Cc1ccc(N2C(=O)CC(Nc3cccc4ccccc34)C2=O)cc1` (stereo not given), the Potency was 22.4 µM (active).
Consider `CC(OC(=O)c1ccc2ccccc2n1)C(=O)c1ccccc1` (stereo not given), for which the “activity change, negative = inhibition” value was -3.31% [at 57.1 µM].
